Each structure is given as a SMILES string. Active and inactive are the calls of the source.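 The calls were made as follows: active = calcium response above 60% of the acetylcholine maximum at human M5, as a positive modulator; inactive = the rest.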

This test deals with Muscarinic acetylcholine receptor M5 (Homo sapiens) (UniProt P08912). Description: M5 muscarinic receptor positive allosteric modulators, cell-based, single concentration, CHO-K1 hM5, calcium flux (AID 743100). The note with it: CHO-K1 hM5, Fluo-4 calcium flux, ACh EC20, hits give high values; at 10 µM unless noted. (In general: A change in cytosolic calcium serves as a functional read-out for many receptors and channels.)
Chain of Muscarinic acetylcholine receptor M5 (Homo sapiens) (P08912 whole entry, looked up): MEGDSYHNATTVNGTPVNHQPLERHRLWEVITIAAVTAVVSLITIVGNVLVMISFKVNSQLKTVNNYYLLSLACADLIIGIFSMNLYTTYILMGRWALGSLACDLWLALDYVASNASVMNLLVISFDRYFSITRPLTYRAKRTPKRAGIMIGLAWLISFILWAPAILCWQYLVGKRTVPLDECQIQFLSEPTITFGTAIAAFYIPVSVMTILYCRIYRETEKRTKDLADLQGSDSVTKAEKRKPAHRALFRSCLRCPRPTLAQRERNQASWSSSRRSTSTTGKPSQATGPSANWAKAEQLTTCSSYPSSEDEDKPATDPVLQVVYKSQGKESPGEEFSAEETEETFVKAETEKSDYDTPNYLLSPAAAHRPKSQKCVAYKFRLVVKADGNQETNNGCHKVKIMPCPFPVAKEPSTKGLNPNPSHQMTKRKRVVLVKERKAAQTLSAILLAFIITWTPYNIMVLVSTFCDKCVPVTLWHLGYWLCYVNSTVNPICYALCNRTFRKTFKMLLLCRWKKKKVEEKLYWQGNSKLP
Consider `CCc1ccc(S(=O)(=O)N2CCC(C(=O)N(CC)Cc3ccccc3)CC2)cc1`, for which the % ACh max response was 64.3% [at 30 µM] (active).
Regarding `CCN(Cc1ccccc1)C(=O)C1CCN(S(=O)(=O)Cc2ccc(Br)cc2)CC1`, the % ACh max response is 26.2% [at 30 µM] (inactive).
Regarding `CCN(CC1CCN(S(=O)(=O)c2ccc3c(c2)OCCO3)CC1)C(=O)c1ccccc1`, the % ACh max response was 11.3% (inactive).
Regarding `CCN(Cc1ccccc1)C(=O)C1CCN(S(=O)(=O)c2ccc(C(C)(C)C)cc2)CC1`, the % ACh max response was 59.3% [at 30 µM] (inactive).
To `CCN(Cc1ccccc1)C(=O)C1CCN(S(=O)(=O)c2cccc(C#N)c2)CC1` belongs 61% [at 30 µM] (active); to `CCN(Cc1cccc(C(F)(F)F)c1)C(=O)C1CCN(S(=O)(=O)c2ccc3cn[nH]c3c2)CC1`, 35.4% (inactive); to `CCN(C(=O)C1CCN(S(=O)(=O)c2ccc(-n3cccn3)cc2)CC1)[C@H](C)c1ccccc1C(F)(F)F`, 22.7% (inactive).
`CCN(Cc1ccncc1)C(=O)C1CCN(S(=O)(=O)c2ccc3cn[nH]c3c2)CC1`: the % ACh max response is 22.4% (inactive).
To `CCN(Cc1cccc(Cl)c1)C(=O)C1CCN(S(=O)(=O)c2ccc3cn[nH]c3c2)CC1` belongs 73.9% (active).
For `CCN(Cc1ccccc1)C(=O)C1CCN(S(=O)(=O)c2ccncc2)CC1`, the % ACh max response is 24.6% (active).
With `CCN(Cc1ccccc1)C(=O)C1CCN(S(=O)(=O)c2ccc(F)cc2)CC1`, the % ACh max response was 56.2% [at 30 µM] (inactive).
To `CCN(Cc1ccccc1C(F)(F)F)C(=O)C1(F)CCN(S(=O)(=O)c2ccc3[nH]ncc3c2)CC1` belongs 75.9% (active).
To `CC(=O)N(Cc1ccccc1)CC1CCN(S(=O)(=O)c2ccc3occc3c2)CC1` belongs 8.25% (inactive); to `CCN(Cc1ccccc1)C(=O)C1CCN(S(=O)(=O)c2cccc(C)c2)CC1`, 63.8% [at 30 µM] (active); to `CCN(Cc1ccccc1)C(=O)C1CCN(S(=O)(=O)c2ccc(Cl)nc2)CC1`, 50.1% [at 30 µM] (inactive).
With `CCN(Cc1ccccc1)C(=O)C1CCN(S(=O)(=O)c2ccc(C(C)C)cc2)CC1`, the % ACh max response is 66.7% [at 30 µM] (active).
To `CCN(CC1CCN(S(=O)(=O)c2cccc(OC)c2)CC1)C(=O)c1ccccc1` belongs 15.2% (inactive).
To `CCN(Cc1ccccc1)C(=O)C1CCN(S(=O)(=O)c2ccccc2)CC1` belongs 71.5% [at 30 µM] (active).
As to `CCN(Cc1ccccc1)C(=O)C1CCN(S(=O)(=O)c2ccccc2C(F)(F)F)CC1`, the % ACh max response was 21.7% [at 30 µM] (inactive).
For the compound `CCN(Cc1ccccc1)C(=O)C1CCN(S(=O)(=O)c2ccc3nsnc3c2)CC1`, the % ACh max response is 77.9% [at 30 µM] (active).
To `CCN(Cc1ccc(C#N)cc1)C(=O)C1CCN(S(=O)(=O)c2ccc3cn[nH]c3c2)CC1` belongs 8.37% (inactive); to `CCN(Cc1ccccc1)C(=O)C1CCN(S(=O)(=O)c2ccccc2OC)CC1`, 28.1% [at 30 µM] (inactive).
To `O=C(C1CCN(S(=O)(=O)c2ccc3[nH]ncc3c2)CC1)N1Cc2ccccc2C1` belongs 32.5% (inactive); to `CCN(Cc1ccccc1C(F)(F)F)C(=O)C1CCN(S(=O)(=O)c2ccc(-n3cccn3)cc2)CC1`, 81.9% (active).
In the case of `CCN(Cc1ccccc1)C(=O)C1CCN(S(=O)(=O)c2ccc3cn(C)nc3c2)CC1`, the % ACh max response is 64.9% (active).
For the compound `CCN(Cc1ccccn1)C(=O)C1CCN(S(=O)(=O)c2ccc3cn[nH]c3c2)CC1`, the % ACh max response is 35.1% (inactive).
Regarding `[2H]C([2H])(C)N(C(=O)C1CCN(S(=O)(=O)c2ccc3cn[nH]c3c2)CC1)[C@H](C)c1ccccc1`, the % ACh max response is 94.6% (active).
To `CCN(Cc1ccccc1)C(=O)C1CCN(S(=O)(=O)C(C)C)CC1` belongs 20.8% [at 30 µM] (inactive).
Take `CCN(Cc1ccc(C(F)(F)F)cc1)C(=O)C1CCN(S(=O)(=O)c2ccc3cn[nH]c3c2)CC1`: the % ACh max response is 24.2% (inactive).
As to `CCN(Cc1ccc(OC)cc1)C(=O)C1CCN(S(=O)(=O)c2ccc3cn[nH]c3c2)CC1`, the % ACh max response is 32% (inactive).
To `CCN(C(=O)C1CCN(S(=O)(=O)c2ccc3c(c2)CCO3)CC1)[C@H](C)c1ccccc1` belongs 97.5% (active).
To `CCN(Cc1ccccc1C)C(=O)C1CCN(S(=O)(=O)c2ccc3cn[nH]c3c2)CC1` belongs 85.1% (active).
Turning to `CCN(Cc1ccccc1)C(=O)C1CCN(S(=O)(=O)c2ccccc2C)CC1`, the % ACh max response is 28.6% [at 30 µM] (inactive).

Values taken from PubChem BioAssay AID743100 (Vanderbilt Specialized Chemistry Center, 2013).
